The results in this text go back to PubChem BioAssay (EPA / NIEHS).

Some compounds were tested as several samples or in several runs, with calls that do not always agree. Calls of active or inactive are those of the source. How the source made its calls: active means hit-call score of the fitted dose curve at least 0.9, where 1 is the maximum; inactive means score below 0.9.

Read-out in this test: Collagen I, COL1A1 (gene 1277)
Nature of the test: BSK_hDFCGF_CollagenI: BioMAP Diversity Plus: hDFCGF Assay for Collagen I Biomarker Activity (AID 2284250). The note with it: primary human foreskin fibroblasts. As for the experimental part:
BSK_hDFCGF is a cell-based, multiplexed-readout assay that uses foreskin fibroblast, a human skin primary cell, with measurements taken at 24 hours after chemical dosing in a 96-well plate.BSK_hDFCGF_CollagenI is an assay component measured in the BSK_hDFCGF assay. It measures Collagen I antibody related to regulation of gene protein expression using ELISA technology.Data from the assay component BSK_hDFCGF_CollagenI was analyzed at the endpoint, BSK_hDFCGF_CollagenI, in the positive analysis fitting direction relative to DMSO as the negative control and baseline of activity. Using a type of binding reporter, gain or loss-of-signal activity can be used to understand protein changes. To generalize the intended target to other relatable targets, this assay endpoint is annotated to the 'cell adhesion molecules' intended target family, where the subfamily is 'collagen'.
The levels of cell surface (or secreted, indicated by the prefix "s") biomarker endpoints were measured by ELISA. Overt cytotoxicity to cells in confluent adherent cultures (all systems other than the BT system) was assessed by measuring total protein levels using sulforhodamine B (SRB) staining in parallel cultures at the time of biomarker measurements, indicated as SRB endpoints. For proliferation assays for adherent cell types, individual cell types are cultured at sub-confluence and relative cell numbers quantified by SRB staining at time points optimized for each system (48 h: 3C and CASM3C systems; 72 h: BT and HDF3CGF systems; 96 h: SAg system). SRB was performed by staining cells with 0.1% SRB after fixation with 10% TCA and reading wells at 560 nm.Viability and proliferation of PBMC (T cells) was quantified by Alamar Blue reduction for the SAg and BT systems. For PBMC viability (referred to as PBMC Cytotoxicity within the assay endpoint names), cells were plated (75,000/well in a 96-well plate) and then chemical samples added for 1 h before addition of activators, SEB and TSST-1 (20 ng/mL final concentration each). Cells were incubated for 90 h. Then, Alamar Blue (20 uL/well) (Invitrogen, Cat DAL1100) was added for 6 h, and the plates were read with a fluorescence microplate reader at 546/580 nm (excitation/emission). For PBMC proliferation, cells were plated and activated as above but incubated for only 16 h prior to addition of Alamar Blue. Plates were read after 6 h.
Turning to `CC(C)C1OCCN1CCOC(=O)NCCCCCCNC(=O)OCCN1CCOC1C(C)C` (stereo unspecified), the AC50 was 1.44 µM (active) and the outcome was inactive.

`CCCCC(CC)COC(=O)C=Cc1ccc(OC)cc1` (stereo unspecified): the AC50 is 9.37 µM (active) and the result was inactive.

Regarding `CCC[Si](OC(C)=O)(OC(C)=O)OC(C)=O`, the outcome was inactive.

Take `OC(C(F)(F)F)(C(F)(F)F)C(O)(C(F)(F)F)C(F)(F)F`: the result was inactive and the AC50 was 30 µM (active).

For the compound `C1CN(CCOCCN2CCOCC2)CCO1`, the result was inactive.

On to `COc1ccc(C(=O)c2ccccc2O)c(O)c1`, for which the result was inactive.

Take `Cc1c(C(N)=O)cc([N+](=O)[O-])cc1[N+](=O)[O-]`: the outcome was inactive.

Regarding `O=[N+]([O-])c1cc(S(=O)(=O)Nc2ccccc2)ccc1Nc1ccccc1`, the AC50 is 3.86 µM (active) and the result was inactive.

For the compound `COc1ccccc1Oc1c(NS(=O)(=O)c2ccc(C(C)(C)C)cc2)nc(-c2ncccn2)nc1OCCO`, the result was inactive.

As for `CC[N+](CC)(CC(=O)Nc1c(C)cccc1C)Cc1ccccc1` (tested in a mixture with another compound), the outcome was inactive.

As for `CN(C)Cc1cc(C(C)(C)C)c(O)c(C(C)(C)C)c1`, the outcome was inactive.

Turning to `COc1cc(CNC(=O)CCCC/C=C/C(C)C)ccc1O`, the result was inactive.
